Test results: the supplement of paper PMC10811239

Columns and labels:
Assay in all cases: bioluminescence (viable cell) signal fold change after vs before treatment, normalised to DMSO (ratio); higher = more tumour cell growth / less inhibition
Details in all cases: 10 µM; treatment time 6 days
[1] = test system: LEGO organoid PT (PTEN-/-; TP53-/-)
Experimental: (§1)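 Luc2-labelled iPSC-derived glioblastoma-like organoids (LEGOs, genotypes PT = PTEN-/-;TP53-/-, PTCC = plus CDKN2A/B-/-, PTN = plus NF1-/-) were treated with 10 uM drug for 6 days (applied every other day) at 37 C. Bioluminescence imaging was done before treatment and 2 days after the last dose. BLI signals were normalised to the DMSO control on the same day and then to the pre-treatment signal (N=3).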

[2] = test system: LEGO organoid PTCC (PTEN-/-; TP53-/-; CDKN2A-/-; CDKN2B-/-)
Experimental: as §1

[3] = test system: LEGO organoid PTN (PTEN-/-; TP53-/-; NF1-/-)
Experimental: as §1

Compound C[C@H]1COc2c(N3CCN(C)CC3)c(F)cc3c(=O)c(C(=O)O)cn1c23 [Levofloxacin] has a bioluminescence [1] of 0.997, a bioluminescence [2] of 0.587 and a bioluminescence [3] of 0.861.

Compound Cc1cccc(C)c1OCC(=O)N[C@@H](Cc1ccccc1)[C@@H](O)C[C@H](Cc1ccccc1)NC(=O)[C@H](C(C)C)N1CCCNC1=O [Lopinavir] has a bioluminescence [1] of 1.02, a bioluminescence [2] of 0.969 and a bioluminescence [3] of 0.66.

For CN(Cc1cnc2nc(N)nc(N)c2n1)c1ccc(C(=O)N[C@@H](CCC(=O)O)C(=O)O)cc1 [Methotrexate], the bioluminescence [1] was 1.94, the bioluminescence [2] was 1.34 and the bioluminescence [3] was 0.813.

In the case of CC(=O)OCC[N+](C)(C)C.[Cl-] [Acetylcholine chloride], the bioluminescence [1] is reported as 0.981, the bioluminescence [2] is reported as 1.09 and the bioluminescence [3] is reported as 1.15.

COC(=O)C1=C(C)NC(C)=C(C(=O)OCCN(C)Cc2ccccc2)C1c1cccc([N+](=O)[O-])c1.Cl (stereo not drawn) [Nicardipine hydrochloride] showed a bioluminescence [1] of 0.99, a bioluminescence [2] of 1.19 and a bioluminescence [3] of 1.14.

CCc1cc(C(N)=S)ccn1 [Ethinamide] gave a bioluminescence [1] of 2.05, a bioluminescence [2] of 0.707 and a bioluminescence [3] of 1.99.

Work on COCCOC(=O)C1=C(C)NC(C)=C(C(=O)OC(C)C)C1c1cccc([N+](=O)[O-])c1 (stereo not drawn) [Nimodipine] yielded a bioluminescence [1] of 1.49, a bioluminescence [2] of 1.61 and a bioluminescence [3] of 1.19.

Compound C[C@]12CC[C@@H]3c4ccc(O)cc4CC[C@H]3[C@@H]1CC[C@@H]2O [Estradiol] has a bioluminescence [1] of 0.389, a bioluminescence [2] of 0.435 and a bioluminescence [3] of 1.18.

For NC(=O)c1cnccn1 [Pyrazinamide], the bioluminescence [1] was 0.603, the bioluminescence [2] was 1.24 and the bioluminescence [3] was 1.72.

CS(=O)(=O)c1cccc(C[C@H](NC(=O)c2c(Cl)cc3c(c2Cl)CCN(C(=O)c2ccc4ccoc4c2)C3)C(=O)O)c1 [Lifitegrast] gave a bioluminescence [1] of 1.49, a bioluminescence [2] of 1.08 and a bioluminescence [3] of 0.439.

For CN(C)C(=N)NC(=N)N.Cl [Metformin hydrochloride], the bioluminescence [1] was 2.55, the bioluminescence [2] was 1.27 and the bioluminescence [3] was 1.35.

With C/C(O)=C(\C#N)C(=O)Nc1ccc(C(F)(F)F)cc1 [Teriflunomide] the bioluminescence [1] was 1.68, the bioluminescence [2] was 0.469 and the bioluminescence [3] was 2.32.

Cc1ccc(Nc2nccc(N(C)c3ccc4c(C)n(C)nc4c3)n2)cc1S(N)(=O)=O.Cl [Pazopanib HCl] showed a bioluminescence [1] of 0.626, a bioluminescence [2] of 1.41 and a bioluminescence [3] of 1.02.

Compound O=NN(CCCl)C(=O)NC1CCCCC1 [Lomustine] has a bioluminescence [1] of 2.59, a bioluminescence [2] of 1.17 and a bioluminescence [3] of 1.92.

For Cc1ncc([N+](=O)[O-])n1CCO [Metronidazole], the bioluminescence [1] was 0.839, the bioluminescence [2] was 0.966 and the bioluminescence [3] was 1.56.

For CC(C)Cc1ccc(C(C)C(=O)O)cc1 (stereo not drawn) [Ibuprofen], the bioluminescence [1] was 1.56, the bioluminescence [2] was 0.624 and the bioluminescence [3] was 1.57.

In the case of CCN(CC)CC#CCOC(=O)C(O)(c1ccccc1)C1CCCCC1 (stereo not drawn) [Oxybutynin], the bioluminescence [1] is reported as 0.449, the bioluminescence [2] is reported as 0.776 and the bioluminescence [3] is reported as 1.53.

In the case of CSc1ccc2c(c1)N(CCC1CCCCN1C)c1ccccc1S2.Cl (stereo not drawn) [Thioridazine hydrochloride], the bioluminescence [1] is reported as 0.68, the bioluminescence [2] is reported as 0.704 and the bioluminescence [3] is reported as 1.56.

CCOC(=O)c1ccc(C#Cc2ccc3c(c2)C(C)(C)CCS3)nc1 [Tazarotene] showed a bioluminescence [1] of 1.52, a bioluminescence [2] of 1.42 and a bioluminescence [3] of 1.11.

With Cc1cc(NS(=O)(=O)c2ccc(N)cc2)no1 [Sulfamethoxazole] the bioluminescence [1] was 3.73, the bioluminescence [2] was 1.56 and the bioluminescence [3] was 1.8.

CC(=O)OCC(=O)[C@@]1(O)CC[C@H]2[C@@H]3CCC4=CC(=O)C=C[C@]4(C)[C@H]3[C@@H](O)C[C@@]21C [Prednisolone-21-acetate] was tested, and the bioluminescence [1] was 0.578, the bioluminescence [2] was 1.01 and the bioluminescence [3] was 0.956.

For CSCC[C@@H](N)C(=O)O [Methionine], the bioluminescence [1] was 1.1, the bioluminescence [2] was 0.816 and the bioluminescence [3] was 1.35.

With CC(CN(C)C)CN1c2ccccc2CCc2ccccc21.O=C(O)/C=C\C(=O)O (stereo not drawn) [Trimipramine maleate] the bioluminescence [1] was 0.503, the bioluminescence [2] was 0.61 and the bioluminescence [3] was 1.58.

Work on Cc1nc(Nc2ncc(C(=O)Nc3c(C)cccc3Cl)s2)cc(N2CCN(CCO)CC2)n1 [Dasatinib] yielded a bioluminescence [1] of 0.748, a bioluminescence [2] of 0.977 and a bioluminescence [3] of 2.

CCC1=CC2CN(C1)Cc1c([nH]c3ccccc13)[C@](C(=O)OC)(c1cc3c(cc1OC)N(C)[C@H]1[C@@](O)(C(=O)OC)[C@H](OC(C)=O)[C@]4(CC)C=CCN5CC[C@]31[C@@H]54)C2.O=C(O)[C@H](O)[C@@H](O)C(=O)O.O=C(O)[C@H](O)[C@@H](O)C(=O)O (stereo partly drawn) [Vinorelbine ditartrate] gave a bioluminescence [1] of 0.558, a bioluminescence [2] of 0.445 and a bioluminescence [3] of 1.54.

O=c1[nH]cnc2c1ncn2[C@H]1CC[C@@H](CO)O1 [Didanosine] gave a bioluminescence [1] of 0.958, a bioluminescence [2] of 4.18 and a bioluminescence [3] of 0.81.

O=C1CCC(N2C(=O)c3ccccc3C2=O)C(=O)N1 (stereo not drawn) [Thalidomide] showed a bioluminescence [1] of 3.97, a bioluminescence [2] of 0.79 and a bioluminescence [3] of 1.38.

For NC(=O)N[C@@H](CCC(=O)O)C(=O)O [Carglumic Acid], the bioluminescence [1] was 1.27, the bioluminescence [2] was 0.631 and the bioluminescence [3] was 1.55.

NC[C@H]1CC[C@H](C(=O)O)CC1 [Amstat] gave a bioluminescence [1] of 1.51, a bioluminescence [2] of 0.622 and a bioluminescence [3] of 0.778.

Compound CN(C)CCc1c[nH]c2ccc(CS(=O)(=O)N3CCCC3)cc12.O=C(O)CC(O)C(=O)O [Almotriptan Malate] has a bioluminescence [1] of 1.74, a bioluminescence [2] of 0.868 and a bioluminescence [3] of 0.959.

Compound CN1C(C(=O)Nc2ccccn2)=C(O)c2ccccc2S1(=O)=O [Piroxicam] has a bioluminescence [1] of 1.07, a bioluminescence [2] of 1.65 and a bioluminescence [3] of 1.14.

Compound Nc1ccn([C@@H]2O[C@H](CO)[C@@H](O)[C@@H]2O)c(=O)n1 [Cytarabine] has a bioluminescence [1] of 1.82, a bioluminescence [2] of 1.15 and a bioluminescence [3] of 0.51.

In the case of CC[C@@H]1/C=C(\C)C[C@H](C)C[C@H](OC)[C@H]2O[C@@](O)(C(=O)C(=O)N3CCCC[C@H]3C(=O)O[C@H](/C(C)=C/[C@@H]3CC[C@H](Cl)[C@H](OC)C3)[C@H](C)[C@@H](O)CC1=O)[C@H](C)C[C@@H]2OC [Pimecrolimus], the bioluminescence [1] is reported as 1.29, the bioluminescence [2] is reported as 0.535 and the bioluminescence [3] is reported as 0.347.

With CC[C@]1(O)C[C@H]2C[N@](CCc3c([nH]c4ccccc34)[C@@](C(=O)OC)(c3cc4c(cc3OC)N(C=O)[C@H]3[C@@](O)(C(=O)OC)[C@H](OC(C)=O)[C@]5(CC)C=CCN6CC[C@]43[C@@H]65)C2)C1.O=S(=O)(O)O [Vincristine sulfate] the bioluminescence [1] was 0.224, the bioluminescence [2] was 2.47 and the bioluminescence [3] was 0.8.

Work on CCCCCCCCCC(=O)OCCN1CCN(CCCN2c3ccccc3Sc3ccc(C(F)(F)F)cc32)CC1 [Fluphenazine decanoate] yielded a bioluminescence [1] of 0.875, a bioluminescence [2] of 2.63 and a bioluminescence [3] of 0.964.

For NS(=O)(=O)c1cc2c(cc1Cl)N=CNS2(=O)=O [Chlorothiazide], the bioluminescence [1] was 0.96, the bioluminescence [2] was 1.63 and the bioluminescence [3] was 1.33.

Nc1nc2c(ncn2COCCO)c(=O)[nH]1 [Aciclovir] showed a bioluminescence [1] of 2.34, a bioluminescence [2] of 2.16 and a bioluminescence [3] of 4.45.

In the case of CCc1nc(N)nc(N)c1-c1ccc(Cl)cc1 [Pyrimethamine], the bioluminescence [1] is reported as 0.65, the bioluminescence [2] is reported as 1.06 and the bioluminescence [3] is reported as 0.803.

For Cc1ccccc1C(OCCN(C)C)c1ccccc1.O=C(O)CC(O)(CC(=O)O)C(=O)O (stereo not drawn) [Orphenadrine Citrate], the bioluminescence [1] was 0.847, the bioluminescence [2] was 2.65 and the bioluminescence [3] was 0.98.

Work on CC(=O)Nc1ccc(O)cc1 [Acetaminophen] yielded a bioluminescence [1] of 1.19, a bioluminescence [2] of 0.686 and a bioluminescence [3] of 0.918.

For CCOC(=O)N1CC\C(CC1)=C1\c2ccc(Cl)cc2CCc2cccnc12 [Loratadine], the bioluminescence [1] was 0.684, the bioluminescence [2] was 1.05 and the bioluminescence [3] was 1.36.
